Compound activity as filed in PubChem BioAssay.
Rows were chosen to be rich in hits. Some 2.9% of all compounds tested hit in one or more screens of this group.
PLCg1 inh – blocks human PLC-gamma1 enzyme activity | P19174 | purified PLC-gamma1, fluorogenic substrate, fluorescence | inhibition, % at 12.2 µM | hit rate 0.84% among 370,000; in the data active means inhibition above about 9.5%
ADAM10 inh – inhibits human ADAM10. recombinant ADAM10, EDANS/DABCYL FRET peptide cleavage, 3 h. inhibition, % at 7 µM. hit rate 0.62% among 370,000;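 active means inhibition above a per-campaign cutoff equal to the mean of compounds falling between control-based bounds plus 3 SD, cut at about 20% in these data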;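 further: 0% = DMSO wells while the 100% control is not disclosed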
Target sequence (O14672 214-748 limits assumed): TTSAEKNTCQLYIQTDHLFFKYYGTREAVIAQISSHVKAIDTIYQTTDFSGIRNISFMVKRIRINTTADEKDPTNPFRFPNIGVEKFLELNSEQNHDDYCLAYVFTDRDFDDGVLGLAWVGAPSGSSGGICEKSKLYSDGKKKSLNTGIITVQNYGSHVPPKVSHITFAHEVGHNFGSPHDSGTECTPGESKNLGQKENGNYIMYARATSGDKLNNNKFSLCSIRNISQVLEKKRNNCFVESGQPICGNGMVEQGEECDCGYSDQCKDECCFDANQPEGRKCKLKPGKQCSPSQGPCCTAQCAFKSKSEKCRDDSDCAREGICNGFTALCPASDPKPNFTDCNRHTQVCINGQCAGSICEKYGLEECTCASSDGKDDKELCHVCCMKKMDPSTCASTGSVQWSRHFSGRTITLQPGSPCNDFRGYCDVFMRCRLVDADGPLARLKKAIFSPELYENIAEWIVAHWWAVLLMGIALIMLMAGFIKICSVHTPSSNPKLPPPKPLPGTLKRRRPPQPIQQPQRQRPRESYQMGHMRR
PLCb3 inh – blocks human PLC-beta3 enzyme activity; Q01970; hit rate 0.18% among 370,000; AID 720704; Purified PLC-beta3, fluorogenic substrate, fluorescence; inhibition, % at 12.2 µM; in the data active means inhibition above about 11%;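 further: 0% = median of compound wells on plate and 100% = full blocker control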
proKLK7 act – proKLK7 (human) activation, primary screen. P49862. activation, % at 7 µM. purified proKLK7, EDANS-DABCYL substrate fluorescence; 100% is mature enzyme control, 0% vehicle. AID 652039. hit rate 0.9% among 370,000;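 active means activation above the mean of all tested compounds plus 3 SD, computed per campaign excluding outliers beyond control limits, cut at about 13% in these data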
ADAM17 inh – inhibitors of human ADAM17 | hit rate 0.83% among 370,000 | inhibition, % at 6.95 µM | P78536 | recombinant ADAM17, EDANS/DABCYL FRET peptide cleavage;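 active means inhibition above the mean of compounds lying between control limits plus 3 SD, set per campaign, cut at about 8.5% in these data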;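 further: 0% = DMSO-only wells as the low control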
proKLK7 act conf – confirmation of human kallikrein-7 zymogen activators | activation, % at 7 µM | shares compounds with proKLK7 act | purified proKLK7, EDANS-DABCYL substrate fluorescence; scaled: vehicle 0, mature enzyme 100 | hit rate 68% among 3,200 | AID 686949;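 active means activation, as change over the incubation, above the mean of all tested compounds plus 3 SD, cut at about 13% in these data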
EDANS-DABCYL int – optically interferes with EDANS-DABCYL signal, flagging KLK7 hits. EDANS-DABCYL substrate fluorescence interference, no enzyme, 4 h; solvent 0%, active enzyme control 100%. activation, % at 7 µM. shares compounds with proKLK7 act. hit rate 80% among 3,200;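 active means activation above the all-compound mean plus 3 SD, ignoring values outside control-based bounds, cut at about 4.8% in these data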;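 further: value is the 4 h activation minus the activation read at time zero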
ADAM10 confirm – confirmation of inhibitors of human ADAM10; shares compounds with ADAM10 inh; ADAM10 QFRET peptide cleavage, EDANS fluorescence; inhibition, % at 6.95 µM; hit rate 1% among 2,100; AID 743208;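 active means inhibition above about 20% chosen separately for each screening run, limit read from the data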;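 further: 0% = DMSO wells and 100% = marimastat wells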
ADAM17 ctr – ADAM17 inhibition, counter-screen for ADAM10 exosite hits. shares compounds with ADAM10 inh. ADAM17 QFRET peptide cleavage, EDANS fluorescence. inhibition, % at 6.95 µM. hit rate 0.5% among 2,100;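 active means mean triplicate inhibition above the solvent-only control wells' mean plus 3 SD, cut at about 12% in these data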;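 further: 0% = DMSO wells and 100% = marimastat wells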
ADAM10 counter – counter-screen for ADAM17 exosite inhibitors: inhibitors of human ADAM10 | shares compounds with ADAM17 inh | recombinant ADAM10, EDANS/DABCYL FRET peptide cleavage, 3 h | inhibition, % at 6.95 µM | hit rate 47% among 2,900;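 active means mean inhibition over the triplicate runs exceeds the activity threshold set in the earlier primary screen, cut at about 20% in these data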;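 further: 0% = DMSO wells and 100% = marimastat wells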
ADAM17 confirm – confirmation of inhibitors of human ADAM17 | shares compounds with ADAM17 inh | recombinant ADAM17, EDANS/DABCYL QFRET peptide cleavage | inhibition, % at 6.95 µM | hit rate 65% among 2,900;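 active means mean inhibition across replicates above the hit cutoff set in the primary screen, cut at about 8.5% in these data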;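 further: 0% = DMSO wells and 100% = marimastat wells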
* = called active by the depositor; i = inactive; . = no result shown.

SMILES	PLCg1 inh	ADAM10 inh	PLCb3 inh	proKLK7 act	ADAM17 inh	ADAM10 confirm	ADAM17 ctr	others
CC1([N+](=O)[O-])COP(=O)(NCc2cccnc2)OC1 (centres undefined)	2.6	-4.4	5.3	-0.2	-0.2	.	.
COc1ccc(S(=O)(=O)NC(CC(=O)N2CCC3(CC2)OCCO3)c2ccco2)cc1 (centres undefined)	2.9	12.1	3.0	-1.0	-1.4	.	.
CC(C(=O)c1cn(C)c2ccccc12)c1ccccc1 (centres undefined)	6.4	15.0	4.5	0.2	10.6*	.	.	ADAM10 counter=2.3;ADAM17 confirm=4.2
Cc1nc2ccc(Br)cc2c(=O)n1-c1ccc([N+](=O)[O-])c(C(F)(F)F)c1	6.5	23.5*	-40.4	0.1	4.7	0.5	0.0
COCCNC(=O)c1c(N)n(Cc2ccco2)c2nc3ccccc3nc12	i	i	i	26.7*	i	.	.	proKLK7 act conf=-17.5;EDANS-DABCYL int=-65.4
C=CCOC(=O)COc1cc(C)cc2oc(=O)c3c(c12)CCC3	-62.9	-293.4	-82.6	40.7*	-70.5	.	.	proKLK7 act conf=44.2*;EDANS-DABCYL int=44.5*
O=c1[nH]c2ccccc2n1C1CCN(C(c2nnnn2-c2ccc3c(c2)OCCO3)C2CC2)CC1 (centres undefined)	0.9	-3.5	3.4	0.0	0.6	.	.
COc1cccc(C(c2nnnn2-c2ccc3c(c2)OCCO3)N2CCC(n3c(=O)[nH]c4ccccc43)CC2)c1OC (centres undefined)	2.1	20.5*	-1.1	-0.2	4.3	7.5	1.4
O=C(c1ccccc1F)c1cn(CC(=O)N2CCOCC2)c2ccccc12	2.7	-10.3	5.7	0.4	8.6*	.	.	ADAM10 counter=3.2;ADAM17 confirm=3.5
Cc1cccc(N2C(=O)/C(=C/c3ccc(CN(CCC#N)S(C)(=O)=O)o3)C(=O)NC2=S)c1	-22.7	8.8	-34.4	0.7	9.1*	.	.	ADAM10 counter=0.4;ADAM17 confirm=7.2
Cc1cc(O)c2c(c1)OC(C)(C)C1=C2CC(C)CC1 (centres undefined)	1.6	12.1	-7.4	-0.2	12.1*	.	.	ADAM10 counter=30.4*;ADAM17 confirm=14.1*
CC(C)c1ccc(-n2c(O)c(C=NC(CCS(C)=O)C(=O)O)c(=O)[nH]c2=S)cc1 (centres undefined)	8.3	13.7	-1.3	-0.7	9.2*	.	.	ADAM10 counter=15.6;ADAM17 confirm=8.1
CCN(CCNc1ccc([N+](=O)[O-])c2cccnc12)S(=O)(=O)c1ccc(Cl)cc1	8.9	21.6*	1.3	-0.8	7.0	5.0	0.9
CC(C)(C)C1(CCO)C(=O)NC(=S)NC1=O	4.4	3.4	2.4	0.2	-1.6	.	.
COC(=O)C1=C(c2cc3ccccc3s2)C[C@@H]2CC[C@H]1N2C(=O)NCC1CC1	2.8	0.8	1.3	0.1	-0.7	.	.
Cc1cc(=O)oc2cc(OCC(=O)N3C[C@H]4C[C@@H](C3)c3cccc(=O)n3C4)c(Cl)cc12	-3.0	-65.7	1.6	-0.3	-14.5	.	.
COCCNC(=S)N1Cc2ccccc2-n2nncc2C1	-0.8	-8.8	2.1	0.6	-5.5	.	.
COC(=O)C1=C(c2ccc(F)cc2OCc2ccccc2)C[C@@H]2CC[C@H]1N2C(=O)NCc1ccc(C(F)(F)F)cc1	0.8	17.1	3.5	-0.1	10.9*	.	.	ADAM10 counter=36.4*;ADAM17 confirm=20.9*
O=c1[nH]c2ccccc2n1C1CCN(C(c2ccccc2OC(F)(F)F)c2nnnn2Cc2ccccc2)CC1 (centres undefined)	1.2	13.3	-7.7	0.4	11.7*	.	.	ADAM10 counter=41.8*;ADAM17 confirm=20.3*
COc1ccc(-n2nnnc2C(CCc2ccccc2)N2CCC3(CC2)C(=O)NCN3c2ccccc2)cc1 (centres undefined)	-4.2	27.6*	-2.4	0.1	11.7*	9.6	3.2	ADAM10 counter=32.6*;ADAM17 confirm=18.4*
Cc1[nH]c2ccccc2c1CCN	-4.5	-9.8	-13.8	-0.1	-3.9	.	.
CCc1sc(C(=O)N2CCC3(CC2)OCCO3)cc1Br	2.2	-2.7	-0.6	-0.2	-2.6	.	.
COC(=O)C1=C(c2cc3ccccc3s2)C[C@@H]2CC[C@H]1N2C(=O)NCc1ccc(C(F)(F)F)cc1	1.3	24.1*	2.4	0.0	11.8*	5.7	2.0	ADAM10 counter=14.9;ADAM17 confirm=11.5*
COC(=O)C1=C(c2ccc(OC(F)(F)F)cc2)C[C@@H]2CC[C@H]1N2C(=O)NCc1ccco1	-2.9	-3.2	-4.6	-0.2	-4.3	.	.
CS(=O)(=O)c1ccc(C2=C(CNC(=O)c3cccs3)[C@H]3CC[C@@H](C2)N3Cc2ccco2)cc1	-0.5	-4.1	-1.6	-0.3	2.4	.	.
SMILES	PLCg1 inh	ADAM10 inh	PLCb3 inh	proKLK7 act	ADAM17 inh	ADAM10 confirm	ADAM17 ctr	others
Cc1cc(N2CCNC[C@H]2C)ccc1N1CC[C@@H](O)C1	-4.0	-10.1	-5.9	1.0	-5.5	.	.
O=[N+]([O-])NC1=NCCN1Cc1ccc(Cl)nc1	-2.6	-0.7	1.4	-0.5	-6.7	.	.
CN1CCC(O)(c2ccc(Cl)cc2)C(C(=O)c2ccc(Cl)cc2)C1 (centres undefined)	-0.7	-9.3	2.6	0.3	-1.0	.	.
CC(C)CN1Cc2cc(-c3ccccc3)ccc2-n2nncc2C1	-9.1	-30.1	-12.8	0.1	-5.6	.	.
COc1cccc(NP(=O)(Oc2ccccc2Cl)Oc2ccccc2Cl)c1	1.5	23.2*	-0.3	0.4	10.2*	8.4	3.2	ADAM10 counter=44.7*;ADAM17 confirm=17.8*
CCC(C(=O)N1C[C@H]2C[C@@H](C1)c1cccc(=O)n1C2)c1ccccc1 (some centres undefined)	0.9	2.9	2.5	-0.2	-1.1	.	.
COc1ccc(NP(=O)(Oc2ccc(Cl)cc2)Oc2ccc(Cl)cc2)cc1OC	3.0	23.4*	4.0	0.3	11.8*	9.1	3.8	ADAM10 counter=41.1*;ADAM17 confirm=17.1*
